This is a sample that favours compounds with a hit; in the whole collection about 1.6% have one here.
DSG3 Ab inh: human desmoglein-3 autoantibody binding inhibition | P32926 | DSG3-coupled beads, scFv-anti-DSG3-GFP binding, flow cytometry; hits give low values | binding (percent of control), % at 10 µM | hit rate 0.48% among 310,000;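 active means binding more than 3 SD below its plate's average and above zero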;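 further: hits lower antibody fragment binding to DSG3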
JMJD2C inh: human JMJD2C demethylase inhibition | inhibition, % at 2.35 µM | AID 2099 | hit rate 0.069% among 330,000 | GST-JMJD2C(1-420) H3K9me3 demethylation, DELFIA europium;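 active means more than half of a compound's replicate wells show inhibition beyond 50%, single wells judged on their own value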;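 further: signal counts dimethyl H3K9 product captured on neutravidin plate; 0% = median of DMSO wells and 100% = 0.3 times that DMSO median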
GRK2 aptamer HTS: blocks RNA aptamer binding to human GRK2; bead flow cytometry, FAM-aptamer displacement from GRK2; inhibition of aptamer binding, % at 10 µM; hit rate 0.59% among 330,000; AID 488847;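 active means inhibition of aptamer binding above 40%, roughly 3 SD of noise, on plates passing a quality check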;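 further: median bead fluorescence of bound FAM aptamer so fluorescent compounds give negative values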
VLA-4 inh: inhibition in a human VLA-4 binding assay | P13612 | VLA-4 expressing cells, ligand binding flow cytometry | inhibition, % (about 7 µM as worked out from the volumes in the protocol) | hit rate 0.2% among 330,000; in the data active means inhibition above about 50%
PREPL inh: inhibitors of human prolyl oligopeptidase-like enzyme PREPL. hit rate 0.68% among 320,000. inhibition, % at 5.96 µM. Q4J6C6. recombinant PREPL, fluorescence polarization activity-based probe; in the data active means inhibition above about 43%;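 further: 0% = enzyme with DMSO and 100% = wells lacking enzyme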
* = called active by the depositor; i = inactive; · = no result given.

SMILES | DSG3 Ab inh | JMJD2C inh | GRK2 aptamer HTS | VLA-4 inh | PREPL inh
CCCN(CC(=O)Nc1ccccc1C)C(=O)Cc1coc2cc(C)ccc12 | · | -2 | 4 | -7 | 14
Oc1ccc(CN2CCc3ccccc3C2)c2cccnc12 | 96 | -21 | 0 | 12 | 45*
NS(=O)(=O)c1ccc(NC(=S)NC2CC2)cc1 | 104 | 2 | 3 | 10 | -5
CCN1/C(=C/C=C/C=C/c2sc3ccccc3[n+]2CC)Sc2ccccc21 | · | -8 | 89* | i | -351
Cc1ccc(SCc2nc3ccccc3n2CC(=O)Nc2ccccc2)cc1 | 107 | -6 | 0 | -13 | 53*
N#C/C(=C\c1ccc(OC(=O)c2ccc(Cl)s2)cc1)c1nc2ccccc2[nH]1 | · | i | 81* | -6 | 41
Cc1ccc2c(c1)N(CCC(=O)NC1CCCCC1C)C(=O)CO2 (stereo not drawn) | · | i | 1 | -8 | 2
CN(Cc1ccc(Cl)c(Cl)c1)C(=O)C1CSC2(C)CCC(=O)N12 (stereo not drawn) | 97 | 9 | 0 | 17 | 6
O=C(NC(Cc1ccccc1)C(=O)N1CCCCCC1)c1ccccc1 (stereo not drawn) | 104 | -16 | 3 | -1 | ·
O=C(CSc1nnc(-c2ccc(F)cc2)n1CC1CCCO1)NCc1ccco1 (stereo not drawn) | 109 | 1 | 0 | 0 | 11
CCOC(=O)c1cnc(-n2nc(C)cc2C)nc1Nc1ccc(OC)cc1 | 103 | 4 | 6 | -2 | 10
O=C(c1ccc([N+](=O)[O-])cc1)N1CCCC1 | 100 | 6 | 1 | 10 | -4
Cc1ccc2c(c1)N(CC(=O)NCCCN1CCCCC1)C(=O)CO2 | · | 5 | 3 | i | -10
O=C(CCC(=O)N1CCN(c2ccccc2F)CC1)N1CCN(c2ccc(F)cc2)CC1 | 115 | -8 | 0 | -6 | 31
Cc1ccc(C(=O)NC(=S)NCC(=O)c2ccccc2)cc1 | -20* | 11 | 0 | 1 | -7
COc1ccc(-c2coc3cc(O)cc(O)c3c2=O)cc1OC | 95 | -8 | 0 | 2 | 4
COc1ccc(NC(=O)c2ccc3c(c2)OCO3)cc1Cl | 46* | 23 | 0 | 8 | -2
O=C(O)CCn1nnc(-c2cccs2)n1 | 109 | -8 | 1 | 0 | 9
O=C1C=CC(=O)N1 | 96 | · | 2 | 32 | -1
COc1ccc(NC(=O)CCn2c(=S)[nH]c3ccccc3c2=O)cc1Cl | 82* | · | · | · | ·
CCCCn1c(=O)[nH]c(=O)c2c1nc(Cn1ncc(Cl)c(Cl)c1=O)n2CCC | 88 | -9 | 0 | 10 | 14
Cc1ccc(C(=O)NNC(=O)c2csc(N3CCOCC3)n2)o1 | 96* | -3 | 2 | 10 | -14
CCOc1ccc(C(=O)CC(C(=O)O)N2CCCCC2)cc1 (stereo not drawn) | · | -5 | 43* | 45 | 8
CSc1cccc(NC(=O)CNC(=O)C2CCCCC2)c1 | 107 | 19 | 0 | -3 | 3
COc1cc(/C=C2/SC(=S)N(CCC(=O)Nc3cccnc3)C2=O)cc(OC)c1OC | 95 | · | · | · | ·
SMILES | DSG3 Ab inh | JMJD2C inh | GRK2 aptamer HTS | VLA-4 inh | PREPL inh
Cc1cc(OCC(O)CNC(C)c2ccccc2)ccc1C(C)C (stereo not drawn) | 96 | -8 | 1 | 4 | 1
Cc1ccc(/C=C/C(=O)NCc2ccco2)o1 | · | 2 | 19 | 16 | -4
COc1ccc(CN(C)CC(=O)c2c(N)n(Cc3ccccc3)c(=O)n(C)c2=O)c(OC)c1 | 113 | 33 | 0 | 6 | 47*
C/C=C\C(=O)Nc1cccc(C2=NOC3(C2)C[C@H](C(N)=O)N(C(=O)/C=C/CC)C3)c1 (stereo partly drawn) | 98 | -1 | 1 | -2 | 10
c1coc(-c2nc(-c3ccco3)c(-c3ccco3)nc2-c2ccco2)c1 | 88 | 9 | 0 | -9 | 71*
O=C(CCCCCCC(=O)c1ccccc1)c1ccccc1 | 62* | -5 | 0 | 0 | -19
CC1C(=O)N(Cc2ccc([N+](=O)[O-])cc2)c2ccccc2N1C(=O)C1CC1 (stereo not drawn) | · | 60* | 7 | 16 | 2
O=C1c2[nH]c(=O)[nH]c(=O)c2CN1Cc1ccccc1 | 120 | · | · | · | ·
COc1ccc(-c2coc3c(CN4CCCCC4)c(O)c(CN4CCCCC4)c(O)c3c2=O)cc1 | · | -4 | 100* | 11 | 30
N#Cc1ccc(-c2ccc(F)cc2)nc1Oc1ccc(F)cc1 | 82* | -8 | 2 | -7 | 1
Cc1cc(-c2nc3ncccc3o2)ccc1NC(=S)NC(=O)C(C)C | 54* | 1 | 0 | 7 | 1
CN(C)CCCNS(=O)(=O)c1ccc(N2CCC(c3ccc(Cl)cc3)=N2)cc1 | · | 8 | 0 | 46 | 70*
COc1cc(/C=C(\C#N)c2nc3ccccc3[nH]2)ccc1OC(=O)c1ccco1 | 101 | -5 | 7 | -38 | 80*
O=c1cc(-c2ccccc2)nc(Sc2ccc([N+](=O)[O-])cc2[N+](=O)[O-])[nH]1 | 81* | -10 | 0 | -6 | -2
COCCCn1c(O)c(/C=C2\N=C(C#N)C(=Nc3ccc(C)cc3)O2)sc1=S | 100 | -10 | 6 | i | 4
Cn1c(=O)[nH]c(=O)c2c1nc(SCCN1CCOCC1)n2CCCc1ccccc1 | 109 | -6 | 1 | -17 | 13
CCOC(=O)N/N=C/c1cn(Cc2ccc(Cl)cc2)c2ccccc12 | -28* | -2 | 0 | 5 | 8
CCC(=O)N(C)CCc1cc2c(c(OC)c1/C=N/NC(=O)c1ccccc1O)OCO2 | 94 | -9 | 83* | 9 | 2
CC(C)n1c(SCC(=O)Nc2nc3ccccc3s2)nc2c1c(=O)n(C)c(=O)n2C | 87* | 1 | 2 | 4 | 36
O=S(=O)(c1cc(-c2nnc(-c3ccc(Br)cc3)o2)ccc1Br)N1CCCCCC1 | 74* | 3 | 2 | 10 | 0
Cc1ccccc1CN1CCC(Oc2ccc(C(=O)N3CCCC3)cc2)CC1 | · | -5 | 0 | 4 | -8
Cc1ccc(Oc2ccc(OCC(=O)NC(C)C(=O)O)cc2)cc1 (stereo not drawn) | 100 | -6 | 0 | 6 | -10
CCCC(=O)Nc1ccc(Oc2ccc(NC(=O)CCC)cc2)cc1 | 55* | 31 | 0 | 11 | -6
O=C(Nc1cccc2ccccc12)NC(Cc1ccccc1)C(=O)O (stereo not drawn) | 107 | 9 | 3 | 0 | -5
Cc1cc(-c2cccc([N+](=O)[O-])c2)nc2ccc3ccccc3c12 | -1.4* | -10 | 3 | -2 | 1
CCOC(=O)CSc1nc2ccc(N3CCOCC3)cc2c(=O)n1Cc1ccc2c(c1)OCO2 | · | 0 | 1 | -5 | 52*
COc1cc(C(=S)N2CCCCC2)ccc1OCC(=O)Nc1ccccc1Cl | 100 | 10 | 1 | 23 | 7
COc1cc2c(cc1NC(=S)NC(=O)/C=C/c1ccc(OC)c(OC)c1)oc1ccccc12 | 68* | · | · | · | ·
O=C1CCC(c2ccccc2)=NN1 | 117 | -28 | 2 | 2 | 11

High-throughput results from PubChem.
